Nrf2 activator = activates Nrf2 signaling | AREc32 ARE-luciferase reporter (MCF7-derived line), luminescence, 24 h | Potency, µM (doses to about 46.1 µM), for inactives: top-dose activation, actives largely listed as activators | hit rate 0.31% among 410,000; note: % of control where 0% means no effect; nearly all actives have a fitted effect of over 65% in size
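AREc32 cells carrying an ARE-driven firefly luciferase, 1000 cells/well in OPTI-MEM with 5% FBS, dosed after overnight attachment and incubated 24 hr at 37 deg C. Steady-Glo luminescence read after 30 min at RT.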
ELG1 repair inh = ELG1-dependent DNA repair inhibition. HEK293T ELG1-luciferase reporter, luminescence, 16 h; DNA damage induced by 5-fluorouridine. Potency, µM (series often up to 46.1 µM), for inactives: top-dose activity change, negative = inhibition, hits mostly inhibitors. hit rate 2.3% among 330,000. AID 504467; note: % is set by controls: 0 for no effect and ±100 for the full control effect; nearly all actives have a fitted effect of over 55% in size
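Step one: seed 2,000 cells per well. Step two: pin-transfer compound or DMSO alongside 5-fluorouridine. Step three: incubate 16 hr, 37 °C, 5% CO2. Step four: add ONE-Glo, wait 30 min, read luminescence.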
Nrf2 inh = inhibitors of Nrf2 signaling. A549 ARE-Fluc reporter, luciferase luminescence, 18-24 h. Potency, µM (highest dose often 46 µM), without a hit: top-dose activity change, negative = inhibition, actives largely listed as inhibitors. hit rate 2.1% among 360,000; note: % is set by controls: 0 for no effect and ±100 for the full control effect; nearly all actives have a fitted effect of over 60% in size
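In this cell-based qHTS, ARE-driven firefly luciferase in A549 cells reports Nrf2 activity; the luminescent signal after BugLite lysis is the measured value, with a prior CellTiter-Fluor read for cell health.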
A549 viability = A549 cytotoxicity, counter-screen for Nrf2 inhibitors; A549 ARE-Fluc cells, CellTiter-Fluor viability, 18-24 h; Potency, µM (series often up to 46 µM), for inactives: at the top dose activity change, negative = cytotoxicity, usual class: inhibitors; hit rate 0.16% among 390,000; AID 504648; note: % is set by controls: 0 for no effect and ±100 for the full control effect
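A549 ARE-Fluc cells in 5% FBS OPTI-MEM, 5000 cells/well, rested 2 h then exposed to compounds in concentration-response for 18-24 h at 37 °C. Viability by CellTiter-Fluor fluorescence (Ex 405/Em 525) after 30 min; luciferase luminescence (BugLite, 15 min, RT) read afterwards.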
mIDH1 inhibitor = human IDH1 R132H inhibition. O75874. IDH1-R132H enzyme, NADPH consumption, diaphorase/resazurin fluorescence. Potency, µM (series often up to 76.6 µM), without a hit: at the highest dose activity change, negative = inhibition, actives largely listed as inhibitors. hit rate 0.093% among 390,000. AID 602179; note: % is set by controls: 0 for no effect and ±100 for the full control effect; nearly all actives have a fitted effect of over 65% in size
Target sequence (O75874 whole entry R132H, stated change not applied): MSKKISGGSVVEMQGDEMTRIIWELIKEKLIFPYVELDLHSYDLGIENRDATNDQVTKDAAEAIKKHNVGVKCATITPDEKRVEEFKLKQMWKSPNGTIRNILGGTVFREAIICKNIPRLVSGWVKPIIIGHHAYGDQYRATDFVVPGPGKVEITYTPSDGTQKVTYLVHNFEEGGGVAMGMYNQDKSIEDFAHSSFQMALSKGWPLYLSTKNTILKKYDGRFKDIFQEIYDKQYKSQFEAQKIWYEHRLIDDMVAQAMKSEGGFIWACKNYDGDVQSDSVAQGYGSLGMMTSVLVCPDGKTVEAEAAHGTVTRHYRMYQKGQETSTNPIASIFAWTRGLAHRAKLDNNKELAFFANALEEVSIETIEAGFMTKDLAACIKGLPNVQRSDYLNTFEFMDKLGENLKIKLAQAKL
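IDH1-R132H (0.5 ug/mL) preincubated 30 min with compound, then NADPH (0.016 mM) and alpha-KG (2 mM) added; 80 min at RT, pH 7.5. Remaining NADPH coupled via diaphorase/resazurin to fluorescence (540/590 nm); concentration-response curves normalized to no-enzyme control.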
* hit, by the source's call; ? = inconclusive; · = not tested or not shown. An excerpt weighted towards active compounds, which were near 3.8% of everything screened. Calls come from the whole dose curve; as a rule, active = well fitted curve in the direction sought with a large enough effect; inconclusive = small, poorly fitted or top-dose-only effect, or another doubt; inactive = no such curve, though single readings can be large; an effect the other way counts as inactive or inconclusive. Potency is the fitted concentration of half-maximal effect.

SMILES | Nrf2 activator | ELG1 repair inh | Nrf2 inh | A549 viability | mIDH1 inhibitor
COc1cc(SC)ccc1C(=O)Nc1cc(C)c(OCC(=O)N2CCOCC2)c(C)c1 | 4.6% | 14.6µM* | ? | -18.4% | -1.1%
O=C(Nc1ccc2nc(SCC(=O)N3CCOCC3)sc2c1)c1ccc(F)cc1 | 0.6% | · | ? | 3.4% | 13.6%
COc1ccc(-c2noc(CSc3nnc(Cc4ccccc4)n3-c3cccc(C)c3)n2)cc1 | -0.4% | · | 23.1µM* | ? | -7.3%
COC(=O)c1sc(-c2cccs2)cc1N | 8.91µM* | ? | 32.3% | -1.9% | 1.0%
Cc1ccc(NC(=O)N2CCC(CN3CCC(C)CC3)CC2)cc1F | -0.3% | · | 9.2% | -0.1% | -10.9%
COc1ccccc1-c1nnc(NC(=O)c2ccc(S(=O)(=O)N(C)Cc3ccccc3)cc2)o1 | -1.0% | ? | 5.8µM* | -18.2% | -1.6%
COc1ccc(CNC(=O)CCc2c(C)nn(-c3ccc(N4CCCCC4)nn3)c2C)c(OC)c1 | 0.8% | · | 25.3% | 1.1% | -21.6%
CCN(CC(=O)Nc1sc2c(c1C#N)CCC(C)C2)CC(=O)NC1CCS(=O)(=O)C1 (stereo not drawn) | 6.4% | 18.3µM* | 13.6% | -3.8% | 4.2%
CCOC(=O)c1ccc(CNc2ncnc3nc[nH]c23)cc1 | · | · | ? | -2.6% | ·
CCOc1ccccc1-c1nc(-c2ccc(NC(=O)Cc3ccc(OC)cc3)cc2)no1 | -0.2% | -7.1% | 20.6µM* | -28.2% | 1.4%
COc1ccc(Br)cc1CN(C)C(=O)c1ccncc1 | -0.2% | 3.8% | 1.0% | 1.9% | 22.4%
CC(C)Cn1c(SCC(=O)Nc2cccc(S(N)(=O)=O)c2)nc2ccccc2c1=O | -0.5% | 16.4µM* | 20.6µM* | -19.8% | ?
COc1ccccc1NC(=O)Cn1cc(C(=O)c2ccco2)c2ccccc21 | 8.8% | ? | -12.2% | -1.1% | 0.0%
CC1CCN(C(=O)COC(=O)C2CCN(S(=O)(=O)c3ccc4c(c3)OCCO4)CC2)CC1 | 0.2% | 21.2% | -5.8% | -0.1% | 0.0%
Clc1cccc(N2CCN(CCNc3nc4ccccc4n4cnnc34)CC2)c1 | -0.8% | 20.6µM* | -15.6% | 4.0% | -4.0%
CCOc1ccccc1NC(=O)C1=C(C)Nc2ncnn2C1c1ccc(C)o1 (stereo not drawn) | 3.8% | · | · | 0.3% | -2.9%
Cc1ccc2c(CC(=O)Nc3ccc(S(=O)(=O)N4CCCCC4)cc3)coc2c1 | 4.8% | · | ? | 1.5% | 3.6%
CCOC(=O)c1nnn(-c2nc(N3CCCC3)nc(N3CCCC3)n2)c1-c1ccccc1 | 0.0% | -14.4% | -42.6% | · | -12.0%
O=C(Nc1cccc(S(=O)(=O)N2CCOCC2)c1)c1ccc2c(=O)n3c(nc2c1)CCCCC3 | 0.4% | 11.6µM* | 20.6µM* | ? | 2.8%
COc1ccccc1N1CCN(C(=O)Cn2c(=O)nc(-c3ccccc3)c3ccccc32)CC1 | -0.5% | · | · | 11.2% | -10.5%
CCOC(=O)c1ccc(N2C(=O)c3n[nH]c(C)c3C2c2ccc(OC)c(OC)c2)cc1 (stereo not drawn) | -0.2% | ? | -3.2% | 3.5% | -0.4%
CN1Cc2c(N3CCOCC3)nc(SCc3ccccc3)c(C#N)c2CC1(C)C | 0.3% | ? | · | 12.5% | -1.0%
CCOc1ccc(NC(=O)C2CCCN(c3nnc(-n4c(C)ccc4C)s3)C2)cc1 (stereo not drawn) | 13.5% | · | -0.4% | 11.5% | ·
CCCc1cc(-c2[nH]ncc2-c2ccc3c(c2)OCCCO3)c(O)cc1O | -0.6% | 20.6µM* | ? | -11.1% | -1.3%
O=C1N(Cc2cccc(Cl)c2)C[C@@H]2C[C@@H](c3cccn3-c3cccnc3)N3CCC[C@@]123 | 0.5% | -9.6% | 20.6µM* | -13.4% | -17.0%
CC(C)c1cccc(-c2csc(C(O)c3cccc(Cl)c3)n2)c1 (stereo not drawn) | 2.5% | · | · | · | ·
Fc1cccc(Cl)c1Cn1nnc2c(NCc3ccncc3)ncnc21 | 0.9% | ? | 23.1µM* | -0.8% | -11.3%
